Experiment [1] is described as follows: TOX21_p53_BLA_p2_viability: Viability Assessment in the Tox21 HCT-116 p53 Agonism Beta-lactamase Assay, Phase 2 (AID 2283591).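 Further: compound exposure lasted 16 h at 37 °C; actives lower the ATP signal meaning cytotoxicity.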 The method in brief:
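HCT-116 p53-bla cells (4000/well) rested 5 h at 37C, then received compounds in DMSO (217-fold dilution) for 16 h at 37C, 5% CO2. After the CCF4 read, CellTiter-Glo was added; ATP luminescence was read after 30 min at room temperature.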

In experiment [2] the target is Cellular tumor antigen p53 (Homo sapiens) (UniProt P04637). The experiment in a line: TOX21_p53_BLA_p2_ratio: Tox21 HCT-116 p53 Agonism Beta-lactamase Assay, Ratio, Phase 2 (AID 2283592). The gist of the method:
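HCT116 cells carrying a p53-responsive beta-lactamase reporter were plated, incubated 5 h at 37C, then dosed with compounds in DMSO (217-fold dilution) for 16 h. CCF4-AM substrate was added for 2 h at room temperature; the 460/530 nm emission ratio gave gain-of-signal activity relative to DMSO.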

Experiment [3] is described as follows: TOX21_p53_BLA_p3_viability: Viability Assessment in the Tox21 HCT-116 p53 Agonism Beta-lactamase Assay, Phase 3 (AID 2283593).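 Further: cells exposed to compound for 16 h before reading.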 The method in brief:
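HCT-116 cells (4000/well) rested 5 h at 37C, then got DMSO compounds by pin tool (217-fold dilution) for 16 h at 37C, 5% CO2. After the bla read, CellTiter-Glo was added and luminescence read at 30 min, room temperature.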

Experiment [4] addresses Cellular tumor antigen p53 (Homo sapiens) (UniProt P04637). The experiment in a line: TOX21_p53_BLA_p3_ratio: Tox21 HCT-116 p53 Agonism Beta-lactamase Assay, Ratio, Phase 3 (AID 2283596). The gist of the method:
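HCT116 p53-bla cells (4000/well) given compound in DMSO (217-fold dilution) after 5 h, incubated 16 h at 37C. CCF4-AM substrate 2 h at room temperature; 460/530 nm emission ratio, gain fitted against DMSO.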

A short description of experiment [5]: TOX21_p53_BLA_p4_viability: Viability Assessment in the Tox21 HCT-116 p53 Agonism Beta-lactamase Assay, Phase 4 (AID 2283597).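 Further: hits lower the luminescence signal meaning cytotoxicity.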 The gist of the method:
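HCT116 p53-bla cells (4000/well) rested 5 h at 37C, then received compounds in DMSO (217-fold dilution) for 16 h at 37C, 5% CO2. CellTiter-Glo was added after the CCF4-AM read, and luminescence was read after 30 min at room temperature.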

Experiment [6] has as its target Cellular tumor antigen p53 (Homo sapiens) (UniProt P04637). Briefly: TOX21_p53_BLA_p5_ratio: Tox21 HCT-116 p53 Agonism Beta-lactamase Assay, Ratio, Phase 5 (AID 2283599). The gist of the method:
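HCT-116 cells carrying a p53-inducible beta-lactamase reporter were seeded at 4000 cells/well and dosed after 5 h with compound in DMSO (217-fold dilution). After 16 h at 37C, CCF4-AM substrate was added for 2 h, and the 460/530 nm emission ratio was scored as gain-of-signal versus DMSO.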

Experiment [7] in a line: TOX21_p53_BLA_p5_viability: Viability Assessment in the Tox21 HCT-116 p53 Agonism Beta-lactamase Assay, Phase 5 (AID 2283600). The gist of the method: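 Cells were plated at 4000/well, rested 5 h at 37C, then given compounds in DMSO (217-fold dilution) for 16 h at 37C, 5% CO2. Following the CCF4-AM beta-lactamase read, CellTiter-Glo was added and luminescence was read after 30 min at room temperature.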

Experiment [8] deals with Cellular tumor antigen p53 (Homo sapiens) (UniProt P04637). Briefly: TOX21_p53_BLA_p4_ratio: Tox21 HCT-116 p53 Agonism Beta-lactamase Assay, Ratio, Phase 4 (AID 2283601). The gist of the method:
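HCT116 cells carrying an inducible beta-lactamase reporter were plated at 4000 cells/well, rested 5 h, then exposed to compounds in DMSO (217-fold dilution) for 16 h at 37C. CCF4-AM substrate was loaded 2 h at room temperature; 460/530 nm emission ratio scored gain-of-signal versus DMSO.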

Structures are written as SMILES. Records with an inconclusive call do not appear. Activity calls are given as the source filed them. How the source made its calls: active means hit-call score of the fitted dose curve at least 0.9, where 1 is the maximum; inconclusive means response in the unintended direction; inactive means score below 0.9.

Cellular tumor antigen p53 (Homo sapiens), sequence (P04637 whole entry, looked up): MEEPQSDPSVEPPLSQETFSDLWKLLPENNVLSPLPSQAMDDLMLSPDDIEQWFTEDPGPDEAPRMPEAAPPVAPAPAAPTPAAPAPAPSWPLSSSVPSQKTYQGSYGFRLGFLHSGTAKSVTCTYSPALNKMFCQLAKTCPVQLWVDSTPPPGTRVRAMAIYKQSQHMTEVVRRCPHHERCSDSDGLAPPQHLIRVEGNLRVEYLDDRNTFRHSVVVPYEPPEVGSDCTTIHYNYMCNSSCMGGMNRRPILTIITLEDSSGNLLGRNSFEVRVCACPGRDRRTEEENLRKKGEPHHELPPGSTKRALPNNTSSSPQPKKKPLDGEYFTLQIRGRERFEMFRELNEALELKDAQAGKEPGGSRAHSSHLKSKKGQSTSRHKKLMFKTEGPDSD

As a reminder, the AC50 is the midpoint of the concentration-response curve, whichever way the signal moves. For the compound `O=C(Nc1ccc(Br)cc1)c1cc(Br)c(Br)s1`, the AC50 was 23 µM (active) in experiment [1]; 32.2 µM (active) in experiment [3]; 18.8 µM (active) in experiment [4]; 19.5 µM (active) in experiment [5]; 19.9 µM (active) in experiment [6]. Further, the outcome in experiment [2], in experiment [7] and in experiment [8] was inactive.
In the case of `CC1=C(/C=C/C(C)=C/C=C/C(C)=C\C=O)C(C)(C)CCC1`, the concentration at half-maximal activity (AC50) in experiment [1] was 72.1 µM (active); in experiment [3] it was 64.9 µM (active); in experiment [4] it was 75.3 µM (active); in experiment [5] it was 80.9 µM (active); in experiment [6] it was 66.7 µM (active); in experiment [7], 74.6 µM (active). For the same compound, the outcome in experiment [2] and in experiment [8] was inactive.
Regarding `C[n+]1cc2c3c(ccc2c2ccc4cc5c(cc4c21)OCO5)OCO3`, the AC50 is 4.28 µM (active) in experiment [1]; 4.96 µM (active) in experiment [2]; 2.31 µM (active) in experiment [3]; 2.32 µM (active) in experiment [4]; 3.64 µM (active) in experiment [5]; 5.66 µM (active) in experiment [6]. Besides, the AC50 in experiment [7] was 5.48 µM (active); in experiment [8], 9.14 µM (active).
With `O=S(=O)(O)CC(S)CS` (centres undefined), the result in experiment [1], in experiment [2], in experiment [3], in experiment [4], in experiment [5] and in experiment [6] was inactive. The compound was called inactive in experiment [7] and in experiment [8].
As for `C=CC(=O)OCC1CC2CC1C1CCC(COC(=O)C=C)C21` (centres undefined), the AC50 in experiment [1] was 65.8 µM (active); in experiment [2] it was 55.2 µM (active); in experiment [5], 64.1 µM (active); in experiment [6], 74.8 µM (active); in experiment [8], 53 µM (active). For the same compound, the call in experiment [3], in experiment [4] and in experiment [7] was inactive.
In the case of `O=C(Nc1ccc(S(=O)(=O)N2CCOCC2)cc1)c1cc(Cl)ccc1NS(=O)(=O)c1ccc(Cl)s1`, the compound was called inactive in experiment [1], in experiment [2], in experiment [3], in experiment [4] and in experiment [7]. Besides, the half-maximal activity concentration (AC50) in experiment [5] is 22 µM (active); in experiment [6], 21.7 µM (active); in experiment [8], 36.5 µM (active).
Consider `NC(=O)c1ccccc1C(N)=O`, for which the result in experiment [1], in experiment [3], in experiment [4], in experiment [5], in experiment [7] and in experiment [8] was inactive. Also, the half-maximal activity concentration (AC50) in experiment [2] is 72.7 µM (active); in experiment [6], 73.1 µM (active).
For `CCNC(=O)N1CCN(CCCC(c2ccc(F)cc2)c2ccc(F)cc2)CC1`, the outcome in experiment [1], in experiment [2], in experiment [3], in experiment [4], in experiment [5] and in experiment [6] was inactive. The call in experiment [7] and in experiment [8] was inactive.
In the case of `N#CCc1cccc(C(F)(F)F)c1`, the result in experiment [1], in experiment [2], in experiment [3], in experiment [4], in experiment [5] and in experiment [6] was inactive. The compound was called inactive in experiment [7] and in experiment [8].
`CCc1cccc(CC)c1NC(=O)CN(CC(=O)O)CC(=O)O`: the compound was called inactive in experiment [1], in experiment [2], in experiment [3], in experiment [4], in experiment [5] and in experiment [6]. In addition, the outcome in experiment [7] and in experiment [8] was inactive.
For `Nc1[nH]c(=O)ncc1F`, the call in experiment [1], in experiment [2], in experiment [3], in experiment [4], in experiment [5] and in experiment [6] was inactive. Besides, the compound was called inactive in experiment [7] and in experiment [8].
As to `CN1CC(=O)N/C1=N/C(=O)Nc1cccc(Cl)c1`, the compound was classed as inactive in experiment [1], in experiment [2], in experiment [3], in experiment [4], in experiment [5] and in experiment [6]. Also, the outcome in experiment [7] and in experiment [8] was inactive.
Consider `CCCCCCCC/C=C\CCCCCCCC(=O)NCc1ccc(O)c(OC)c1`, for which the call in experiment [1], in experiment [2], in experiment [4], in experiment [5], in experiment [6] and in experiment [7] was inactive. Also, the outcome in experiment [8] was inactive. For the same compound, the half-maximal activity concentration (AC50) in experiment [3] was 41.5 µM (active).
Consider `O=C(O)c1cc(-c2ccccc2)nc2ccccc12`, for which the outcome in experiment [1], in experiment [2], in experiment [3], in experiment [4], in experiment [5] and in experiment [6] was inactive. Besides, the call in experiment [7] and in experiment [8] was inactive.
With `C=CCNC(N)=S`, the call in experiment [1], in experiment [2], in experiment [3], in experiment [4], in experiment [5] and in experiment [6] was inactive. Moreover, the outcome in experiment [7] and in experiment [8] was inactive.
As to `CCOc1ccc(Cc2nccc3cc(OCC)c(OCC)cc23)cc1OCC`, the compound was classed as inactive in experiment [1], in experiment [2], in experiment [3], in experiment [4], in experiment [5] and in experiment [6]. The call in experiment [7] and in experiment [8] was inactive.
Turning to `CCCOc1ccccc1-c1nc2n[nH]nc2c(=O)[nH]1`, the result in experiment [1], in experiment [2], in experiment [3], in experiment [4], in experiment [5] and in experiment [6] was inactive. Further, the call in experiment [7] and in experiment [8] was inactive.
Turning to `[O]=[Bi]`, the outcome in experiment [1], in experiment [2], in experiment [3], in experiment [4], in experiment [5] and in experiment [6] was inactive. The call in experiment [7] and in experiment [8] was inactive.

For the origin of these results see PubChem BioAssay (EPA / NIEHS).
